Assay in all cases: NCI-60 one-dose screen, 48 h (100 = growth as untreated, 0 = no growth, -100 = all killed)
What all share (details): 10 µM unless noted

Experiment [1] has as its system SK-MEL-2 melanoma.
The subject of experiment [2] is EKVX NSCLC.
Experiment [3] relates to SN12C renal.
In experiment [4] the test system is UO-31 renal.
Experiment [5] relates to TK-10 renal.
The subject of experiment [6] is ACHN renal.
Experiment [7] has as its system A498 renal.
Experiment [8] has as its system CCRF-CEM leukemia.
The subject of experiment [9] is MOLT-4 leukemia.
In experiment [10] the test system is RPMI-8226 leukemia.
Experiment [11] deals with OVCAR-8 ovarian.
Experiment [12] has as its system OVCAR-5 ovarian.
In experiment [13] the test system is OVCAR-4 ovarian.
The test system of experiment [14] is SK-OV-3 ovarian.
The subject of experiment [15] is OVCAR-3 ovarian.
Experiment [16] relates to HS 578T breast.
Experiment [17] concerns NCI/ADR-RES ovarian.
In experiment [18] the test system is SR leukemia.
Experiment [19] relates to IGROV1 ovarian.

Compounds without any hit were thinned out: in the full panel of roughly 83,000, 20% have a hit.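 48-hour exposure, single concentration, 96-well plates; percent growth endpoint where 0 means no net growth. Active: below 10.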 A number with no mark means an inactive call. The source made the active and inactive calls.

As to `CN(C)C(=O)Nc1nc2cc(Cl)c(Cl)cc2[nH]1`, the growth in experiment [1] was -14.7% (active); in experiment [2], 57.7%; in experiment [3], 51%; in experiment [4] it was 20.4%; in experiment [5], 30.7%; in experiment [6] it was 52.6%. Moreover, the growth in experiment [7] was 46.7%; in experiment [8] it was 10.3%; in [9], 8.26% (active); in experiment [10] it was -15.7% (active); in experiment [11], 13.6%; in [12] it was 40.3%. Further, the growth in experiment [13] was 33.9%; in experiment [14], 20.1%; in experiment [15] it was -49.9% (active); in experiment [16], 50.8%; in experiment [17], 3.19% (active).

For the compound `CCN(CC)c1ccc(C2CC(c3cc(OC)c(OC)c(OC)c3)=NN2)cc1` (stereo unspecified), the growth is 27.6% in experiment [1]; 27.6% in experiment [2]; 47.2% in experiment [3]; 36.5% in [4]; 77.8% in [5]; 75.3% in experiment [6]. Also, the growth was -2.94% (active) in experiment [7]; 7.4% (active) in experiment [9]; -10.8% (active) in [18]; -13.1% (active) in experiment [10]; 6.48% (active) in experiment [11]; 40.6% in [12]. Besides, the growth is 37.2% in experiment [13]; 5.94% (active) in experiment [14]; 17.7% in experiment [19]; -13.3% (active) in [16]; -37% (active) in [17].

In the case of `COC(=O)c1oc2c(C(C)=O)c(OCCN3CCCCC3)ccc2c1C`, the growth is 88.7% in experiment [1]; 113% in experiment [2]; 119% in experiment [3]; 84.5% in experiment [4]; 92.1% in [5]; 108% in experiment [6]. The growth in experiment [7] was 131%; in [8], 50.5%; in experiment [9], 108%; in experiment [10] it was 97.6%; in experiment [11], 107%; in experiment [12] it was 107%. The growth in experiment [13] was 161%; in experiment [14], 107%; in experiment [16], 107%; in [17], 95.5%.

As for `Cc1cn(C2CC(F)C(CO)O2)c(=O)[nH]c1=O` (stereo unspecified), the growth is 115% in [1]; 89.1% in [2]; 94.8% in [3]; 77.6% in experiment [4]; 91.9% in [5]; 83.7% in experiment [6]. Also, the growth in experiment [7] was 112%; in [8], 80.7%; in [9] it was 57%; in [10] it was 82.5%; in experiment [11], 90.4%; in [12], 94.4%. Further, the growth in experiment [13] is 93.1%; in [14], 93.1%; in experiment [16] it was 133%; in [17] it was 86.5%.

For the compound `O=C1CN(CCN2CC(=O)NC(=O)C2)CC(=O)N1`, the growth in experiment [1] is 113%; in experiment [2], 84.4%; in experiment [3], 104%; in experiment [4], 71.8%; in [5], 107%; in experiment [6], 103%. Further, the growth was 103% in experiment [7]; 107% in experiment [8]; 28.5% in experiment [9]; 88.1% in [10]; 103% in experiment [11]; 93.2% in [12]. For the same compound, the growth in [13] was 96.1%; in [14] it was 102%; in experiment [15], 113%; in experiment [16] it was 102%; in [17], 99.9%.

`CCC(C)Nc1ccc(N)cc1` (stereo unspecified): the growth in [1] was 7.8% (active); in experiment [2], 8.66% (active); in experiment [3] it was 10.5%; in [4] it was -2.85% (active); in [5], 45.4%; in experiment [6], 46%. For the same compound, the growth in experiment [7] is 91.9%; in experiment [8], 12.8%; in experiment [9], -13.7% (active); in experiment [10], -25.4% (active); in [12] it was 74%; in experiment [13], -4.82% (active). The growth in [14] is 38.5%; in [15] it was -42.9% (active); in experiment [16] it was 78.9%; in experiment [17], 70.6%.

For the compound `c1ccc(OCC[P+](c2ccccc2)(c2ccccc2)c2ccccc2)cc1`, the growth is -16.2% (active) in experiment [1]; 26.3% in experiment [2]; 29.8% in experiment [3]; 63.5% in experiment [4]; 40.2% in experiment [5]; 60.5% in experiment [6]. Besides, the growth in [7] was 74.2%; in experiment [9], 34.8%; in experiment [18] it was 22.7%; in experiment [10] it was 10.9%; in experiment [11], 24.5%; in experiment [12], 43.1%. The growth in experiment [13] was 15.8%; in [14], 39.5%; in [19] it was 8.06% (active); in [15], -31.5% (active); in [17], 108%.

Regarding `COC1OCC(OS(=O)(=O)c2ccc(C)cc2)C(OC(=O)c2ccccc2)C1OC(=O)c1ccccc1` (stereo unspecified), the growth is 36.1% in [1]; 53.4% in experiment [2]; 74.3% in experiment [3]; 48.3% in experiment [4]; 88% in [5]; 54% in experiment [6]. For the same compound, the growth is 87.4% in experiment [7]; 48.9% in experiment [9]; 39.6% in experiment [18]; 45.5% in experiment [10]; 69.3% in experiment [11]; 72.5% in experiment [12]. Also, the growth is 57% in [13], 86.1% in experiment [14], 37.8% in [19] and -6.71% (active) in experiment [17].

Regarding `Nc1nc2ccc(CNc3ccc(C(=O)NC(CC(=O)O)C(=O)O)cc3)cc2c(=O)[nH]1` (stereo unspecified), the growth in [1] was 51.9%; in experiment [2] it was 63.6%; in experiment [3], 41.3%; in [4], 16.9%; in experiment [5] it was 82%; in experiment [6] it was 33.1%. Also, the growth in [7] was 93.1%; in experiment [8] it was 23.2%; in experiment [9] it was 30.4%; in experiment [10], 44.3%; in [11], 13.1%; in [12], 52.2%. The growth in [13] is 65.6%; in [14], 76.8%; in [15], 58.2%; in experiment [16] it was 97.5%; in experiment [17] it was 33%.

For `O=C(O)c1cn(C2CC2)c2cc(N3CCN(C(=O)CSc4nc(NS(=O)(=O)c5ccccc5)cc(=O)[nH]4)CC3)c(F)cc2c1=O`, the growth is 79.7% in [1]; 105% in [2]; 98.6% in experiment [3]; 82% in experiment [4]; 118% in [5]; 102% in experiment [6]. In addition, the growth is 113% in experiment [7]; 81% in [8]; 82.1% in experiment [10]; 98.5% in experiment [11]; 112% in [12]; 104% in experiment [13]. Besides, the growth is 117% in experiment [14]; 98.3% in [19]; 83.9% in experiment [15]; 89.1% in experiment [16]; 101% in [17].
